The text below walks through data of PubChem BioAssay (NCI).

About 83,000 compounds went through this panel and 20% of them were active in at least one assay; those are over-represented in the sample as a whole.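 How to read the values: 0–100, growth inhibition (40 = 60% inhibited); 0, no net growth; -100 to 0, cell death (-40 = 40% of starting cells died; -100 = all dead).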 A number with no mark means an inactive call. Active and inactive are the calls of the source. The calls were made as follows: active = growth percent below 10; inactive = the rest.

What all share (test): NCI-60 one-dose screen, 48 h (100 = growth as untreated, 0 = no growth, -100 = all killed)
What all share (conditions): 10 µM unless noted

In experiment [1] the test system is NCI-H23 lung.
The test system of experiment [2] is NCI-H226 lung.
The test system of experiment [3] is NCI-H322M lung.
Experiment [4] deals with HOP-62 NSCLC.
Experiment [5] concerns NCI-H460 lung.
In experiment [6] the test system is HOP-92 NSCLC.
The subject of experiment [7] is NCI-H522 lung.
Experiment [8] deals with A549/ATCC NSCLC.
In experiment [9] the test system is 786-0 renal.
Experiment [10] relates to COLO 205 colon.
Experiment [11] concerns DU-145 prostate.
Experiment [12] concerns K-562 leukemia.
Experiment [13] has as its system MALME-3M melanoma.
In experiment [14] the test system is MDA-MB-231 breast.
Experiment [15] has as its system SF-268 CNS.
Experiment [16] deals with SF-295 CNS.
Experiment [17] deals with SF-539 CNS.
Experiment [18] relates to UACC-257 melanoma.
In experiment [19] the test system is M14 melanoma.

Regarding `CC(C)(O)C1CCCN1C(=O)c1ccccc1I` (configuration not stated), the growth in experiment [1] was 94.6%; in [2], 89.4%; in experiment [3], 101%; in experiment [4], 95.4%; in experiment [5], 85.8%; in experiment [6], 58.6%. For the same compound, the growth in [7] is 83.9%; in experiment [8] it was 92.1%; in experiment [9], 87.7%; in [10], 105%; in experiment [11], 111%; in [12], 83.5%. In addition, the growth in [13] is 109%; in experiment [14], 84%; in experiment [15] it was 91.5%; in [16], 84.4%; in [17], 105%; in experiment [18], 104%. The growth in experiment [19] is 95.1%.
Consider `CC[N+](CC)(CCCC(C)[N+]1(Cc2ccccc2)C(C)=CC=C1C)Cc1ccccc1` (configuration not stated), for which the growth in experiment [1] is 72.3%; in [2], 81.2%; in experiment [3] it was 96.7%; in [4], 98.1%; in [5], 97%; in experiment [6] it was 55.3%. For the same compound, the growth in experiment [7] was 75%; in [8], 100%; in [9], 99.5%; in experiment [10], 67.9%; in [11], 101%; in experiment [12] it was 54.6%. Besides, the growth in experiment [13] was 87.8%; in experiment [14], 78.6%; in [15], 98.9%; in experiment [16] it was 97.8%; in experiment [17], 97.6%; in experiment [18] it was 84.2%. For the same compound, the growth in experiment [19] is 66.5%.
With `Cc1[nH]n(C(=O)c2ccncc2)c(=O)c1N=Nc1ccc(F)c(Cl)c1`, the growth in experiment [1] is 92.1%; in experiment [2], 91.9%; in [3], 110%; in experiment [4], 95.8%; in experiment [5], 109%; in experiment [6] it was 89.7%. The growth in experiment [7] is 103%; in experiment [8] it was 107%; in experiment [9], 92.9%; in experiment [10], 126%; in [11] it was 139%; in experiment [12], 21.4%. Also, the growth in experiment [13] is 104%; in experiment [14] it was 100%; in [15], 94.2%; in experiment [16] it was 91.1%; in [17], 97%; in [18], 11.7%. In [19], the growth is 99.8%.
With `COc1ccc(C(=O)/C=C/c2cn(Cc3ccc(Cl)cc3)c3ccccc23)cc1`, the growth was 87.5% in experiment [1]; 55.1% in experiment [2]; 79.5% in experiment [3]; 58.9% in experiment [4]; 11.8% in [5]; 77.3% in [6]. Further, the growth is 26.5% in [7]; 57.2% in [8]; 26.9% in experiment [9]; 62.9% in experiment [10]; 87.4% in experiment [11]; 15.5% in experiment [12]. Further, the growth in [13] was 59.9%; in experiment [14], 64.5%; in experiment [15], 72.4%; in experiment [16], 60.2%; in [17], 55.8%; in experiment [18], 81.8%. Further, the growth in experiment [19] was -60.1% (active).
`COc1ccc(-c2nc3sccn3c2/C=C/C(=O)c2cc(OC)c(OC)c(OC)c2)cc1`: the growth in experiment [1] was 59.9%; in experiment [2], 87.4%; in experiment [3], 69.4%; in experiment [4], 79.1%; in [5] it was 47%; in experiment [6], -1.77% (active). Moreover, the growth in experiment [7] is 5.02% (active); in experiment [8], 60.4%; in [9], 78.3%; in experiment [10], 79.2%; in [11] it was 75.7%; in [12] it was 44.2%. In addition, the growth is 53.3% in experiment [13]; 52.8% in experiment [14]; 67.4% in [15]; 54.6% in experiment [16]; 53% in experiment [17]; 69.1% in experiment [18]. Moreover, in [19], the growth was 63.6%.
On to `CCCCCCCCCCCCCCCC(=O)OC[C@@]1(O)C[C@@]23CC[C@@H]4C(C)(C)CCC[C@@]4(C)[C@@H]2CC[C@H]1C3`, for which the growth in [1] was 102%; in experiment [2] it was 98.3%; in experiment [3], 114%; in experiment [4], 106%; in experiment [5], 98.4%; in [6], 117%. The growth in [7] was 89.3%; in experiment [8], 103%; in [9], 27.9%; in [10] it was 112%; in experiment [11], 108%; in experiment [12], 59.3%. For the same compound, the growth in experiment [13] is 112%; in experiment [14], 96%; in experiment [15] it was 110%; in [16], 111%; in experiment [17], 108%; in experiment [18] it was 104%. Moreover, the growth in experiment [19] is -51.8% (active).
As for `COc1ccc(-c2nc(SCC(C)C)nc(N/N=C(/C)c3ccc(OC)c(OC)c3)c2C#N)cc1`, the growth is 89.7% in experiment [1]; 94.1% in experiment [2]; 79.7% in [3]; 86.9% in [4]; 65.9% in experiment [5]; 38.4% in [6]. Also, the growth in experiment [7] was 80.8%; in [8], 99.8%; in experiment [9], 96.9%; in experiment [10], 110%; in experiment [11], 87.7%; in experiment [12], 69.5%. Moreover, the growth in experiment [13] was 88.9%; in [14] it was 74.5%; in experiment [15] it was 79.1%; in experiment [16], 92.8%; in experiment [17] it was 80.9%; in [18], 105%. Moreover, the growth in [19] is 94%.
In the case of `COc1cc(NCCN(CC(C)C)C2CCCC2)c2ncccc2c1`, the growth is 81.1% in [1]; 92% in experiment [2]; 118% in experiment [3]; 82.9% in experiment [4]; 95.7% in [5]; 95.9% in experiment [6]. Further, the growth was 78.1% in experiment [7]; 81.7% in experiment [8]; 98.1% in experiment [9]; 101% in [10]; 104% in experiment [11]; 99% in experiment [12]. Moreover, the growth is 126% in experiment [13]; 79% in experiment [14]; 86% in experiment [15]; 94.1% in experiment [16]; 98.3% in experiment [17]; 91.5% in experiment [18]. Further, the growth in experiment [19] is 102%.
